Laboratory results published in PubChem BioAssay (Tox21).
“And” between values parts separate entries of the source, which are not always exact repeats. Identical values can stand only once. Inconclusive results are not listed. The source holds several records for some structures; these can differ, active in one and inactive in another. The source made the active and inactive calls. Calls follow the shape of the full dose curve. Starred links: 1 amine or outer side, 2 acyl side, 3 side chain; linkers in the order of their positions; H or OH if unused. Positions of bridges follow the written chain, without caps; N, C: chain ends. Non-standard residues stand in square brackets, D forms with d. Residues, ends and D or L forms follow the SMILES beside them. Chains are numbered I, II in the order given. Actinocin(9to1) = Cc1c2oc3c(C)ccc(C(=O)[*:1])c3nc-2c(C(=O)[*:2])c(N)c1=O; NMeV = CN[C@H](C(=O)O)C(C)C; Sar = CNCC(=O)O

Assay: qHTS assay for small molecule agonists of the p53 signaling pathway - cell viability (AID 651633); also: nearly all actives have a fitted effect of over 30% in size;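 as to activity change, negative = cytotoxicity: p53RE-bla HCT reporter cells with a stable beta-lactamase p53 reporter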
Settings: p53RE-bla HCT-116 viability, ATP luminescence, 16 h; series mostly up to 83.3 µM; activity change, negative = cytotoxicity: at the top concentration
Method in brief: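 Viability counter-read: CellTiter-Glo luminescence (30 min, room temperature) in the same p53RE-bla plates. These plates had been exposed to compounds for 16 h at 37 C.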
% is scaled to controls: 0 for no effect and ±100 for the full control effect; potency is read from the fitted curve at half-maximal effect.

Which Potency does the source give for `CC1=CC(=O)c2ccccc2C1=O` here?
Its Potency is 24.3 µM (active).

For `CCc1ccc(C(c2ccc(CC)cc2)C(Cl)Cl)cc1`, which Potency is on record?
Its Potency is “inactive”.

Which Potency does the source give for `NCCO` here?
The Potency was “inactive”.

With `COc1cc(C(=S)N2CCOCC2)ccc1O` as the compound, how does the “activity change, negative = cytotoxicity” value read?
Its value is 20% (inactive).

With `Cc1cc(Cc2cc(C)cc(C(C)(C)C)c2O)c(O)c(C(C)(C)C)c1` as the compound, how does the Potency read?
The Potency was 13.8 µM (active) and 17.2 µM (active).

For `Nc1cc(S(=O)(=O)O)cc2cc(S(=O)(=O)O)cc(O)c12`, which Potency is on record?
Its Potency is “inactive”.

Which Potency does the source give for `Cc1cc(C2(c3cc(C)c(O)cc3C)OS(=O)(=O)c3ccccc32)c(C)cc1O` here?
Its Potency is “inactive”.

For `CC(=O)N[C@@H](CS)C(=O)O`, which Potency is on record?
Its Potency is “inactive”.

Which “activity change, negative = cytotoxicity” value does the source give for `CC[C@@H](N)CO` here?
Its value is 12.7% [at 95.3 µM] (inactive).

Which Potency does the source give for `COC(=O)[C@H]1[C@H]2C[C@@H]3c4[nH]c5cc(OC)ccc5c4CCN3C[C@H]2C[C@@H](OC(=O)c2cc(OC)c(OC)c(OC)c2)[C@@H]1OC` here?
Its Potency is “inactive”.

For `CC(C)(C)c1ccccc1`, which “activity change, negative = cytotoxicity” value is on record?
The value was -14.9% (inactive).

Which Potency does the source give for `Cc1ccnc2c1NC(=O)c1cccnc1N2C1CC1` here?
The Potency was “inactive”.

With `CCOC(=O)C(C)C(C)=O` (centres undefined) as the compound, how does the “activity change, negative = cytotoxicity” value read?
Its value is 0.348% [at 95.3 µM] (inactive).

Which “activity change, negative = cytotoxicity” value does the source give for `O=Cc1ccc(Cl)cc1` here?
Its value is 20% (inactive).

With `O=S(=O)(O)c1ccc2nc(-c3ccccc3)[nH]c2c1` as the compound, how does the Potency read?
The Potency was 9.44 µM (active) and 26 µM (active).

Which Potency does the source give for `CCN(CC)c1ccc2c(C)cc(=O)oc2c1` here?
The Potency was “inactive”.

Which Potency does the source give for `CC(=O)C1=C(C)[C@@H]2C[C@@]3(C1)[C@H](C)CC[C@H]3C2(C)C` here?
The Potency was “inactive”.

With `CCCC(=O)c1ccccc1` as the compound, how does the “activity change, negative = cytotoxicity” value read?
The value was 15.9% (inactive).

Which “activity change, negative = cytotoxicity” value does the source give for `COC(c1ccccc1)(c1ccccc1)[C@H](Oc1nc(C)cc(C)n1)C(=O)O` here?
The value was -13.7% (inactive).

With `Cc1cccc2n[nH]nc12` as the compound, how does the Potency read?
The Potency was “inactive”.

Which Potency does the source give for `Oc1c(Cl)cc(Cl)c(Cl)c1Cc1c(O)c(Cl)cc(Cl)c1Cl` here?
Its Potency is 1.88 µM (active) and 68.4 µM (active) and 12.2 µM (active).

For `Cc1scc2c1N(C(=O)CN1CCN(C)CC1)c1ccccc1NC2=O`, which “activity change, negative = cytotoxicity” value is on record?
The value was 14.2% (inactive).

Which “activity change, negative = cytotoxicity” value does the source give for `CCN(CC)C(=O)Nc1ccc(OCC(O)CNC(C)(C)C)c(C(C)=O)c1` (centres undefined) here?
Its value is -19.3% (inactive).

Which “activity change, negative = cytotoxicity” value does the source give for `CC[C@H]1CN2CCc3cc(OC)c(OC)cc3[C@@H]2C[C@@H]1C[C@H]1NCCc2cc(OC)c(OC)cc21` here?
The value was -28.9% [at 95.3 µM] (inactive).

With `OCCOCCN1CCN(C(c2ccccc2)c2ccc(Cl)cc2)CC1` (centres undefined) as the compound, how does the Potency read?
The Potency was “inactive and 60.3 µM (active)”.

Which Potency does the source give for `Cc1cc(C(C)(C)C)c(O)c(C(C)(C)C)c1` here?
Its Potency is “inactive”.

For `CC(=O)CC(C)=O`, which “activity change, negative = cytotoxicity” value is on record?
The value was 19.1% [at 95.3 µM] (inactive).

Which “activity change, negative = cytotoxicity” value does the source give for `NC(Cc1ccc(Cl)cc1)C(=O)O` (centres undefined) here?
The value was 10.5% (inactive).

With `CC1=C(C=O)C(C)(C)CC=C1` as the compound, how does the “activity change, negative = cytotoxicity” value read?
The value was 15.9% [at 95.3 µM] (inactive).

For `CCCCOCCOC(=O)c1ccccc1C(=O)OCCOCCCC`, which Potency is on record?
The Potency was “inactive”.

For `CCCCC/C=C/CC1CC(=O)OC1=O` (centres undefined), which “activity change, negative = cytotoxicity” value is on record?
The value was 16.1% (inactive).

For `O=C(O)c1cn(-c2ccc(F)cc2)c2cc(N3CCNCC3)c(F)cc2c1=O`, which “activity change, negative = cytotoxicity” value is on record?
The value was 22.5% (inactive).

For `C=C(C)C(=O)O`, which Potency is on record?
The Potency was “inactive”.

For `CC(C(O)c1ccc(O)cc1)N1CCC(Cc2ccccc2)CC1` (centres undefined), which “activity change, negative = cytotoxicity” value is on record?
The value was -13.3% (inactive).

With `Cc1c2oc3c(C)ccc(C(=O)N[C@@H]4C(=O)N[C@H](C(C)C)C(=O)N5CCC[C@H]5C(=O)N(C)CC(=O)N(C)[C@@H](C(C)C)C(=O)O[C@@H]4C)c3nc-2c(C(=O)N[C@@H]2C(=O)N[C@H](C(C)C)C(=O)N3CCC[C@H]3C(=O)N(C)CC(=O)N(C)[C@@H](C(C)C)C(=O)O[C@@H]2C)c(N)c1=O` (I: T[dV]P[Sar][NMeV] / II: T[dV]P[Sar][NMeV]; ester I:1-I:C, II:1-II:C; linker I:N-II:N via Actinocin(9to1)) as the compound, how does the Potency read?
The Potency was “inactive”.

For `C=CS(=O)(=O)O`, which Potency is on record?
The Potency was “inactive”.

Which Potency does the source give for `O=c1n(CC2CO2)c(=O)n(CC2CO2)c(=O)n1CC1CO1` (centres undefined) here?
Its Potency is “inactive”.

Assay: qHTS assay for small molecules that induce genotoxicity in human embryonic kidney cells expressing luciferase-tagged ATAD5 - cell viability (AID 651634); also: nearly all actives have a fitted effect of over 25% in size
Settings: HEK293T ATAD5-luc cells viability, CellTiter-Fluor, 15.5 h; series mostly up to 83.3 µM; activity, negative = cytotoxicity: at the top concentration
Method in brief: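 Cytotoxicity counter-readout: after 15.5 hr compound treatment at 37C, live-cell protease activity in ATAD5-luciferase HEK293T cells measured by CellTiter-Fluor fluorescence, 30 min development at 37C.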

For `CC1=CC(=O)c2ccccc2C1=O`, which “activity, negative = cytotoxicity” value is on record?
The value was 108% (inactive).

Which Potency does the source give for `CCc1ccc(C(c2ccc(CC)cc2)C(Cl)Cl)cc1` here?
The Potency was “inactive”.

For `NCCO`, which Potency is on record?
Its Potency is “inactive”.

For `COc1cc(C(=S)N2CCOCC2)ccc1O`, which “activity, negative = cytotoxicity” value is on record?
Its value is 12.5% (inactive).

Which Potency does the source give for `Cc1cc(Cc2cc(C)cc(C(C)(C)C)c2O)c(O)c(C(C)(C)C)c1` here?
Its Potency is 61.4 µM (active) and 61.1 µM (active).

Which “activity, negative = cytotoxicity” value does the source give for `Nc1cc(S(=O)(=O)O)cc2cc(S(=O)(=O)O)cc(O)c12` here?
The value was -18.7% (inactive).

Which Potency does the source give for `Cc1cc(C2(c3cc(C)c(O)cc3C)OS(=O)(=O)c3ccccc32)c(C)cc1O` here?
The Potency was 30.6 µM (active) and 17.2 µM (active).

With `CC(=O)N[C@@H](CS)C(=O)O` as the compound, how does the Potency read?
The Potency was “inactive”.

Which “activity, negative = cytotoxicity” value does the source give for `CC[C@@H](N)CO` here?
The value was 14.7% [at 95.3 µM] (inactive).

Which Potency does the source give for `COC(=O)[C@H]1[C@H]2C[C@@H]3c4[nH]c5cc(OC)ccc5c4CCN3C[C@H]2C[C@@H](OC(=O)c2cc(OC)c(OC)c(OC)c2)[C@@H]1OC` here?
The Potency was “inactive”.

With `CC(C)(C)c1ccccc1` as the compound, how does the “activity, negative = cytotoxicity” value read?
The value was 14.6% (inactive).

For `Cc1ccnc2c1NC(=O)c1cccnc1N2C1CC1`, which Potency is on record?
Its Potency is “inactive”.

For `CCOC(=O)C(C)C(C)=O` (centres undefined), which “activity, negative = cytotoxicity” value is on record?
Its value is 12.4% [at 95.3 µM] (inactive).

With `O=Cc1ccc(Cl)cc1` as the compound, how does the “activity, negative = cytotoxicity” value read?
Its value is 7.67% (inactive).

With `O=S(=O)(O)c1ccc2nc(-c3ccccc3)[nH]c2c1` as the compound, how does the Potency read?
The Potency was “inactive”.

For `CCN(CC)c1ccc2c(C)cc(=O)oc2c1`, which “activity, negative = cytotoxicity” value is on record?
Its value is 447% (inactive).

Which Potency does the source give for `CC(=O)C1=C(C)[C@@H]2C[C@@]3(C1)[C@H](C)CC[C@H]3C2(C)C` here?
Its Potency is “inactive”.

Which “activity, negative = cytotoxicity” value does the source give for `CCCC(=O)c1ccccc1` here?
The value was -3.33% (inactive).

For `COC(c1ccccc1)(c1ccccc1)[C@H](Oc1nc(C)cc(C)n1)C(=O)O`, which “activity, negative = cytotoxicity” value is on record?
Its value is -1.91% (inactive).

Which Potency does the source give for `Cc1cccc2n[nH]nc12` here?
The Potency was “inactive”.

With `Oc1c(Cl)cc(Cl)c(Cl)c1Cc1c(O)c(Cl)cc(Cl)c1Cl` as the compound, how does the Potency read?
The Potency was 6.68 µM (active) and 2.72 µM (active) and 1.93 µM (active).

Which “activity, negative = cytotoxicity” value does the source give for `Cc1scc2c1N(C(=O)CN1CCN(C)CC1)c1ccccc1NC2=O` here?
The value was 13% (inactive).

For `CCN(CC)C(=O)Nc1ccc(OCC(O)CNC(C)(C)C)c(C(C)=O)c1` (centres undefined), which “activity, negative = cytotoxicity” value is on record?
The value was 11.4% (inactive).

For `CC[C@H]1CN2CCc3cc(OC)c(OC)cc3[C@@H]2C[C@@H]1C[C@H]1NCCc2cc(OC)c(OC)cc21`, which Potency is on record?
Its Potency is 168 nM (active) and 194 nM (active).

Which “activity, negative = cytotoxicity” value does the source give for `OCCOCCN1CCN(C(c2ccccc2)c2ccc(Cl)cc2)CC1` (centres undefined) here?
The value was 4.55% (inactive).

With `Cc1cc(C(C)(C)C)c(O)c(C(C)(C)C)c1` as the compound, how does the Potency read?
Its Potency is “inactive”.

Which “activity, negative = cytotoxicity” value does the source give for `CC(=O)CC(C)=O` here?
Its value is 10.8% [at 95.3 µM] (inactive).

With `NC(Cc1ccc(Cl)cc1)C(=O)O` (centres undefined) as the compound, how does the “activity, negative = cytotoxicity” value read?
Its value is 12.5% (inactive).

With `CC1=C(C=O)C(C)(C)CC=C1` as the compound, how does the “activity, negative = cytotoxicity” value read?
Its value is 1.79% [at 95.3 µM] (inactive).

Which Potency does the source give for `CCCCOCCOC(=O)c1ccccc1C(=O)OCCOCCCC` here?
Its Potency is “inactive”.

For `CCCCC/C=C/CC1CC(=O)OC1=O` (centres undefined), which “activity, negative = cytotoxicity” value is on record?
The value was 12.5% (inactive).

For `O=C(O)c1cn(-c2ccc(F)cc2)c2cc(N3CCNCC3)c(F)cc2c1=O`, which “activity, negative = cytotoxicity” value is on record?
Its value is 5.25% (inactive).

With `C=C(C)C(=O)O` as the compound, how does the Potency read?
The Potency was “inactive”.

Which “activity, negative = cytotoxicity” value does the source give for `CC(C(O)c1ccc(O)cc1)N1CCC(Cc2ccccc2)CC1` (centres undefined) here?
Its value is -13.2% (inactive).

For `Cc1c2oc3c(C)ccc(C(=O)N[C@@H]4C(=O)N[C@H](C(C)C)C(=O)N5CCC[C@H]5C(=O)N(C)CC(=O)N(C)[C@@H](C(C)C)C(=O)O[C@@H]4C)c3nc-2c(C(=O)N[C@@H]2C(=O)N[C@H](C(C)C)C(=O)N3CCC[C@H]3C(=O)N(C)CC(=O)N(C)[C@@H](C(C)C)C(=O)O[C@@H]2C)c(N)c1=O` (I: T[dV]P[Sar][NMeV] / II: T[dV]P[Sar][NMeV]; ester I:1-I:C, II:1-II:C; linker I:N-II:N via Actinocin(9to1)), which Potency is on record?
Its Potency is 16.8 nM (active) and 23.7 µM (active).

For `C=CS(=O)(=O)O`, which Potency is on record?
Its Potency is “inactive”.

For `O=c1n(CC2CO2)c(=O)n(CC2CO2)c(=O)n1CC1CO1` (centres undefined), which Potency is on record?
Its Potency is “inactive”.
